Source: PubChem BioAssay (NCATS)
Records with an inconclusive call do not appear. Activity calls are given as the source filed them. The call rests on the fitted dose curve; in most records, active means well fitted curve in the direction sought with a large enough effect; inconclusive means small, poorly fitted or top-dose-only effect, or another doubt; inactive means no such curve, though single readings can be large; an effect the other way counts as inactive or inconclusive.

Key:
[1] = qHTS of pediatric cancer cell lines to identify multiple opportunities for drug repurposing: Primary screen for RD cells (AID 1347104); further: nearly all actives have a fitted effect of over 55% in size; further: potency means the concentration at half of the fitted maximal effect
How it was run: (§1)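 Readout: CellTiter-Glo luminescence, 48 h treatment. Controls DMSO (neutral) and bortezomib 2.3 µM final (positive). Potency and efficacy taken from primary-screen concentration-response curves.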

[2] = qHTS of pediatric cancer cell lines to identify multiple opportunities for drug repurposing: Primary screen for MG 63 (6-TG R) cells (AID 1347105); further: nearly all actives have a fitted effect of over 50% in size; further: potency means the concentration at half of the fitted maximal effect
How it was run: as §1

[3] = qHTS of pediatric cancer cell lines to identify multiple opportunities for drug repurposing: Primary screen for control Hh wild type fibroblast cells (AID 1347106);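 further: series mostly up to about 46 µM; a drop in luminescence marks cytotoxicity and a rise apparent proliferation; nearly all actives have a fitted effect of over 55% in size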
How it was run: (§2)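 Cells (500-1,000/well) in growth media were settled 5 h at 37 degrees C, then given compounds for 48 h. Viability was read as CellTiter-Glo luminescence. Primary runs used MIPE at 11 points (0.78 nM-46 µM) and NPC at 8 points (0.59 nM-46 µM); follow-ups used 11 points.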

[4] = qHTS of pediatric cancer cell lines to identify multiple opportunities for drug repurposing: Primary screen for Rh30 cells (AID 1347107); further: series mostly up to about 46 µM; nearly all actives have a fitted effect of over 75% in size
How it was run: as §2

[5] = qHTS of pediatric cancer cell lines to identify multiple opportunities for drug repurposing: Primary screen for Rh41 cells (AID 1347108); further: nearly all actives have a fitted effect of over 70% in size; further: potency means the concentration at half of the fitted maximal effect
How it was run: as §1

[6] = qHTS of pediatric cancer cell lines to identify multiple opportunities for drug repurposing: Confirmatory screen for NB1643 cells (AID 1347109); further: nearly all actives have a fitted effect of over 45% in size; further: potency means the concentration at half of the fitted maximal effect
How it was run: as §2

[7] = qHTS of pediatric cancer cell lines to identify multiple opportunities for drug repurposing: Confirmatory screen for A673 cells (AID 1347110);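 further: cells exposed to compound for 48 h before the viability read; nearly all actives have a fitted effect of over 65% in size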; further: potency means the concentration at half of the fitted maximal effect
How it was run: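 Concentration-response curves came straight from titrations: 11 points (0.78 nM to 46 µM) for MIPE and several concentrations (0.59 nM to 46 µM) for NPC in primary, 11 points in follow-up. Readout: ATP luminescence at 48 h.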

[8] = qHTS of pediatric cancer cell lines to identify multiple opportunities for drug repurposing: Confirmatory screen for SK-N-MC cells (AID 1347111);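 further: cells exposed to compound for 48 h before the readout; nearly all actives have a fitted effect of over 70% in size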; further: potency means the concentration at half of the fitted maximal effect
How it was run: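 Metabolically active cells were quantified by ATP-dependent luminescence (CellTiter-Glo, 15 min at room temperature) following 48 h treatment. Cells had been plated at 500-1,000 per well and settled for 5 h beforehand.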

[9] = qHTS of pediatric cancer cell lines to identify multiple opportunities for drug repurposing: Confirmatory screen for BT-12 cells (AID 1347112); further: nearly all actives have a fitted effect of over 55% in size; further: potency means the concentration at half of the fitted maximal effect
How it was run: as §2

[10] = qHTS of pediatric cancer cell lines to identify multiple opportunities for drug repurposing: Confirmatory screen for LAN-5 cells (AID 1347113); details: outcome: dose series up to 45.9 µM; further: nearly all actives have a fitted effect of over 65% in size
How it was run: as §2

[11] = qHTS of pediatric cancer cell lines to identify multiple opportunities for drug repurposing: Confirmatory screen for DAOY cells (AID 1347114); further: nearly all actives have a fitted effect of over 65% in size; further: potency means the concentration at half of the fitted maximal effect
How it was run: (§3)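 Viability measured as metabolically active cells via CellTiter-Glo luminescence following 48 hours of compound exposure, 11-point dilutions in confirmatory testing. 500-1,000 cells/well plated 5 hours before dosing; controls were DMSO and 2.3 µM bortezomib.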

[12] = qHTS of pediatric cancer cell lines to identify multiple opportunities for drug repurposing: Confirmatory screen for SJ-GBM2 cells (AID 1347116); details: outcome: dose series up to 45.9 µM; further: nearly all actives have a fitted effect of over 60% in size
How it was run: as §3

[13] = qHTS of pediatric cancer cell lines to identify multiple opportunities for drug repurposing: Confirmatory screen for BT-37 cells (AID 1347117); further: nearly all actives have a fitted effect of over 55% in size; further: potency means the concentration at half of the fitted maximal effect
How it was run: as §2

[14] = qHTS of pediatric cancer cell lines to identify multiple opportunities for drug repurposing: Confirmatory screen for control Hh wild type fibroblast cells (AID 1347121); further: nearly all actives have a fitted effect of over 70% in size
How it was run: as §2

[15] = qHTS of pediatric cancer cell lines to identify multiple opportunities for drug repurposing: Confirmatory screen for U-2 OS cells (AID 1347122); further: nearly all actives have a fitted effect of over 65% in size; further: potency means the concentration at half of the fitted maximal effect
How it was run: as §2

[16] = qHTS of pediatric cancer cell lines to identify multiple opportunities for drug repurposing: Confirmatory screen for Rh41 cells (AID 1347123);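 further: 48 h compound exposure; nearly all actives have a fitted effect of over 60% in size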; further: potency means the concentration at half of the fitted maximal effect
How it was run: as §2

[17] = qHTS of pediatric cancer cell lines to identify multiple opportunities for drug repurposing: Confirmatory screen for RD cells (AID 1347124)
How it was run: as §2

[18] = qHTS of pediatric cancer cell lines to identify multiple opportunities for drug repurposing: Confirmatory screen for NB-EBc1 cells (AID 1347115);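 further: cells exposed to compound for 48 h before the viability read; nearly all actives have a fitted effect of over 45% in size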
How it was run: as §2

[19] = qHTS of pediatric cancer cell lines to identify multiple opportunities for drug repurposing: Confirmatory screen for TC32 cells (AID 1347118); further: potency means the concentration at half of the fitted maximal effect
How it was run: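 Measured quantity: luminescence from CellTiter-Glo, reflecting metabolically active TC32 cells following 48 h of compound. Curves came straight from multi-point titrations, with 8 or 11 points in primary and 11 in confirmatory screening.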

[20] = qHTS of pediatric cancer cell lines to identify multiple opportunities for drug repurposing: Confirmatory screen for MG 63 (6-TG R) cells (AID 1347119); further: nearly all actives have a fitted effect of over 55% in size
How it was run: as §2

Measured: Potency

COc1ccc2c(c1OC)C(=O)O[C@H]2[C@@H]1c2cc3c(cc2CCN1C)OCO3
inactive: [1] | [2] | [3] | [4] | [5]

CCN[C@@H](C)Cc1cccc(C(F)(F)F)c1
inactive: [1] | [2] | [3] | [4] | [5]

Cc1ncsc1CCCl
inactive: [1] | [2] | [3] | [4] | [5]

CCC(CC)(CNC(=O)CCCO)c1cccc(OC)c1
inactive: [1] | [2] | [3] | [4] | [5]

COc1cccc(C(=O)CCN[C@@H](C)[C@H](O)c2ccccc2)c1
inactive: [3]

O=C1OC(CCN2CCCCC2)OC1(c1ccccc1)c1ccccc1 (stereo unspecified)
inactive: [1] | [3] | [4] | [5]

O=C(N/N=C/c1ccc([N+](=O)[O-])o1)c1cc([N+](=O)[O-])cc([N+](=O)[O-])c1O
active: [8] 10400 nM
not listed: [5] | [18] | [19] | [20]
inactive: all other assays above

O=C(O)c1ccc(=O)[nH]c1
inactive: [1] | [2] | [3] | [4] | [5]

C[C@](O)(CS(=O)(=O)c1ccc(F)cc1)C(=O)Nc1ccc(C#N)c(C(F)(F)F)c1
active: [1] 5900 nM | [2] 1180 nM | [5] 2960 nM
not listed: [3] | [4] | [7] | [11] | [16]
inactive: all other assays above

CCOP(=S)(OCC)Oc1ccc2c(C)c(Cl)c(=O)oc2c1
not listed: [8] | [10] | [13] | [14] | [19]
inactive: all other assays above

C[C@]12CCC(=O)C=C1CC[C@@H]1[C@@H]2CC[C@@]2(C)[C@H]1CC[C@]2(C)O
active: [16] 18500 nM
not listed: [2] | [5] | [8] | [11] | [15] | [19] | [20]
inactive: all other assays above

COP(=S)(OC)Oc1cc(Cl)c(Cl)cc1Cl
inactive: [1] | [2] | [3] | [4] | [5]

O=P1(N(CCCl)CCCl)NCCCO1 (stereo unspecified)
not listed: [6] | [11] | [12]
inactive: all other assays above

O=C(Nc1ccc(Br)cc1)c1cc(Br)cc(Br)c1O
active: [2] 33500 nM
inactive: [3]

CN1CC[C@]23c4c5ccc(O)c4O[C@H]2[C@@H](O)C=C[C@H]3[C@H]1C5
inactive: [2] | [3] | [4]

NC(=O)c1cc([N+](=O)[O-])cc([N+](=O)[O-])c1
inactive: [1] | [2] | [3] | [4] | [5]

CCc1cc2c(s1)-n1c(C)nnc1CN=C2c1ccccc1Cl
inactive: [1] | [2] | [3] | [4] | [5]

CCCN(CCC)C(=O)Cc1c(-c2ccc(Cl)cc2)nc2ccc(Cl)cn12
active: [7] 10400 nM | [16] 18500 nM
not listed: [5] | [8] | [11] | [15] | [19]
inactive: all other assays above

COc1cccc2c1C(=O)c1c(O)c3c(c(O)c1C2=O)C[C@@](O)(C(=O)CO)CC3OC1CC(N2CCOC(OC)C2)C(O)C(C)O1 (stereo partly specified)
active: [1] 84.1 nM | [2] 21.1 nM | [5] 94.4 nM | [6] 14.7 nM | [7] 23.3 nM | [8] 3.7 nM | [9] 46.5 nM | [11] 32.9 nM | [13] 6.6 nM | [19] 5.9 nM | [15] 73.7 nM | [16] 36.9 nM
inactive: [4] | [14]

O=C1c2ccccc2C(=O)C1C(=O)C(c1ccccc1)c1ccccc1
inactive: [1] | [3] | [4] | [5]

CC(C)N(CCC(C(N)=O)(c1ccccc1)c1ccccn1)C(C)C (stereo unspecified)
inactive: [1] | [2] | [3] | [4] | [5]

C[C@]12CCC(=O)C=C1CC[C@@H]1[C@H]3CC[C@](C)(O)[C@@]3(C)CC[C@@H]12
inactive: [3]
active: [5] 38900 nM
